Two compounds from the supplement of paper PMC5736601 can be followed below.

± gives the uncertainty stated by the source.

The assay has as its system human primary fetal neurons. Put plainly: surviving MAP-2+ neurons after FeSO4 challenge with drug pre-treatment, relative to untreated control (% of untreated control); higher = more neuroprotection against iron toxicity. The following applies: 10 µM; FeSO4 concentration 25-50 µM; 24 h. Here is the method:
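Human fetal primary neurons (96-well, AIM-V serum-free medium) were pre-treated for 1 h with each NINDS Custom Collection II drug at 10 µM, then challenged with FeSO4 (25 or 50 µM). After 24 h they were fixed, stained with anti-MAP-2 and counted by automated imaging (ImageXpress/MetaXpress). MAP-2+ neuron counts were normalised to untreated control wells (100%); values are the mean of 1-4 independent experiments, each in quadruplicate.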
Take `Cc1ccc(O)cc1.Cc1cccc(O)c1.Cc1ccccc1O`: the “surviving MAP-2+ neurons” value was found to be 6.04 ± 1.1. The same measure for `CN(C)CCOC(c1ccccc1)c1ccccc1.Cn1c(=O)c2[nH]c(Cl)nc2n(C)c1=O`: 36.5 ± 5.3.
